MITF TRPM1 HTS = increases MITF-driven TRPM1 promoter luciferase signal. activation, % at 12.5 µM. SK-MEL-5 TRPM1-promoter luciferase, 24 h; % of positive control, neutral wells = 0. actives 0.75% (n = 300,000);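 active means mean activation of at least 80% with every replicate also reaching 80%; inconclusive means mean reaches 80% but some replicate falls short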;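 further: 0% = neutral control wells and 100% = parthenolide positive control wells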
Wnt bcat act = activators of Wnt/beta-catenin signaling. activation, % at 9.35 µM. actives 1.2% (n = 300,000). Wnt/beta-catenin reporter cell assay, activator, plate reader; in the data active means activation above about 30%, passing the limit was not always enough; inconclusive means no clear call, values can overlap the other calls;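 further: 0% = neutral control wells and 100% = positive control wells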
esBAF inh = blocks esBAF chromatin remodeling in mouse ES cells; Bmi1-luciferase knock-in reporter, 24 h; 100% = twice the neutral-well signal; reporter increase, % at 12.5 µM; actives 2% (n = 350,000); in the data active means activation above about 40%; inconclusive means no clear call, values can overlap the other calls;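 further: 0% = median of the plate's neutral control wells and 100% = double that signal; a rise in the Bmi1 reporter signal indicates esBAF inhibition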
AHR act = activates the human aryl hydrocarbon receptor | actives 2.5% (n = 320,000) | P35869 | AHR-responsive luciferase reporter cells, luminescence | activation, % at 5 µM | AID 2796; in the data active means activation above about 47%;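 further: 0% = vehicle wells and 100% = reference agonist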
Target sequence (P35869 whole entry, looked up): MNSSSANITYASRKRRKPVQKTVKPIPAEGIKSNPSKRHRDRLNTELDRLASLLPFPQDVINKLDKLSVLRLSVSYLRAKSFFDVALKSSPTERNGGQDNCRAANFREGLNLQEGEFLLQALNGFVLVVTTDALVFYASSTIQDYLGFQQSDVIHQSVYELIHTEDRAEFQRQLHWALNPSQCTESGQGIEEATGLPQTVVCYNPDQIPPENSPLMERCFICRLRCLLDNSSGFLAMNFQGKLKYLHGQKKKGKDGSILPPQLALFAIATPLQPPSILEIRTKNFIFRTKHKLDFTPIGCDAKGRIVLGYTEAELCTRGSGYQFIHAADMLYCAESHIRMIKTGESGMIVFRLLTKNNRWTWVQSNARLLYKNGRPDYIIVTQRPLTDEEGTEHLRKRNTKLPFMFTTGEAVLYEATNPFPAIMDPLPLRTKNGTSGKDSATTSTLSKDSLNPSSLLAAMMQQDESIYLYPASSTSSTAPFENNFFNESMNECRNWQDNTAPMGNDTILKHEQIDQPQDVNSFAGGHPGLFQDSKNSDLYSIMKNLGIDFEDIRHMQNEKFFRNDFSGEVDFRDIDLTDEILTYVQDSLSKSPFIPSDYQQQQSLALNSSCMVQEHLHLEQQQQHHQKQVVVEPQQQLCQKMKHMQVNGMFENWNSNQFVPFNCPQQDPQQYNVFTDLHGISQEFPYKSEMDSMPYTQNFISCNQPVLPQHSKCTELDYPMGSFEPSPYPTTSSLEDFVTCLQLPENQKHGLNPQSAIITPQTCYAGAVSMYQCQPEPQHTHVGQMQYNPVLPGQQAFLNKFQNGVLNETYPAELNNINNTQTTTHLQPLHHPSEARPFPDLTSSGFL
FXN GAA850 act = increases GAA850 frataxin promoter reporter activity | actives 0.56% (n = 360,000) | AID 540364 | HEK293 lucGAA850 FXN promoter luciferase reporter, 24 h; percent of 10 µM SAHA response | activation, % at 6 µM;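 active means activation above the average of all compounds screened plus 3 SD, cutoff fixed separately per campaign, cut at about 7.5% in these data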;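 further: 0% = DMSO wells and 100% = 10 µM SAHA wells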
Starred values were filed as active, the others as inactive; ? = inconclusive; nt = no result shown. Most compounds without a hit are left out; they make up all but 4.2% or so of the library.

SMILES | MITF TRPM1 HTS | Wnt bcat act | esBAF inh | AHR act | FXN GAA850 act
c1ccc(Nc2nc(-c3ccncc3)nc3ccccc23)cc1 | 5 | -5 | nt | 19 | -3
CC(=O)Nc1cc(C(=O)c2ccccc2)ccc1N1CCOCC1 | nt | nt | 8 | 10 | 1
CCC(=O)Nc1ccc(C(=O)CSc2nc3ccccc3cc2CC)cc1 | 13 | -2 | 9 | 51* | 1
COc1cccc2c(=O)ccoc12 | -12 | nt | nt | 9 | -2
COc1ccccc1C(=O)Nc1ccc2c(c1)C(=O)NC2=O | 22 | 1 | ? | 58* | 0
COc1ccc(S(=O)(=O)Nc2ccc3c(c2)C(=O)N([C@@H](C)CO)C[C@@H](C)[C@@H](CN(C)S(=O)(=O)c2cn(C)cn2)OCCCC[C@@H](C)O3)cc1 | nt | nt | 0 | nt | nt
O=C(Oc1cccc2cccnc12)c1cccc(-n2cnnn2)c1 | 9 | 77* | 3 | 3 | -1
CN(C)CC(=O)N1[C@@H]2Cn3c(ccc(C4=CCCC4)c3=O)[C@H]1[C@@H](C(=O)NCC1CCCCC1)[C@@H]2CO | nt | nt | -5 | nt | nt
Cc1sc2nc(CSCC(=O)Nc3c(F)cccc3F)[nH]c(=O)c2c1C | 11 | -2 | 0 | 7 | -1
O=C(OCc1ccc(Cl)c(Cl)c1)c1cccnc1Cl | 13 | 1 | 7 | -2 | 1
CC1CCc2c(sc(NC(=O)/C=C/c3cccs3)c2C(=O)O)C1 (stereo not given) | 7 | 1 | 53* | 8 | -5
O=S(=O)(Nc1ccc(Cl)cc1NS(=O)(=O)c1ccccc1)c1ccccc1 | 0 | 1 | -1 | nt | 0
COc1ccc(-c2csc(Nc3ccccc3)[n+]2CC(O)c2ccc([N+](=O)[O-])cc2)cc1 (stereo not given) | -5 | 27 | nt | 47* | 0
COc1ccc(NC(=O)c2ccco2)cc1NC(=O)c1ccc(Br)o1 | -4 | nt | 6 | 58* | 0
Cc1ccc(-c2nnc(-c3ccc(Br)cc3)o2)o1 | nt | 27 | 64* | -6 | 3
CC(OC(=O)c1cccs1)C(=O)NCc1ccccc1 (stereo not given) | -8 | 53* | -8 | 31 | -2
C[C@@H]1CN([C@@H](C)CO)C(=O)c2cc(NC(=O)CCC(F)(F)F)ccc2O[C@H]1CN(C)C(=O)Nc1ccccc1 | nt | nt | -5 | nt | nt
O=C(COC(=O)C1CC2CCCC(C1)C2=O)Nc1nc(-c2ccc(F)c(F)c2)cs1 (stereo not given) | 41 | 19 | 70* | -3 | 2
COc1cc(/C=C(\C#N)c2nc3ccc(C)cc3[nH]2)c([N+](=O)[O-])cc1OC | 18 | 0 | 4 | 66* | 2
Cc1ccc(Sc2ccc(NC(=O)c3ccc(S(C)(=O)=O)cc3Cl)cc2)cc1 | -15 | -18 | 12 | 48* | -2
COc1ccc(-c2cc3ncc(-c4ccccc4)c(N)n3n2)cc1 | 147* | 6 | nt | nt | 1
CCn1c(=NC(=O)c2ccco2)sc2cccc(F)c21 | 20 | 28 | 70* | 36 | 3
COc1cccc(C(=O)COc2ccc3c(C)c(Cc4ccccc4)c(=O)oc3c2)c1 | 6 | -1 | nt | 3 | 0
C[C@H](CO)N1C[C@H](C)[C@@H](CN(C)S(=O)(=O)c2ccccc2)Oc2ccc(NC(=O)Nc3cccc4ccccc34)cc2C1=O | nt | nt | -1 | nt | nt
O=C(Nc1ccc2c(c1)OCO2)Nc1ccccc1F | 79 | ? | nt | 21 | 2
SMILES | MITF TRPM1 HTS | Wnt bcat act | esBAF inh | AHR act | FXN GAA850 act
Cc1cccc(C=NOCCc2ccccc2)n1 | 73 | -1 | 66* | nt | 6
CCc1ccccc1-n1c(SCC(=O)N2CCCC2)nnc1-c1ccccn1 | 1 | 65* | -3 | -1 | 0
CCSc1nnc2c(n1)OC(C)(C)Nc1ccccc1-2 | 12 | 19 | 48* | 13 | 5
CC(C)(C)c1ccc(-c2nnc(N)o2)cc1 | 32 | 42* | 58* | 15 | 4
O=C(Nc1ccc(S(=O)(=O)NCc2ccccc2)cc1)Nc1ccc2c(c1)OCO2 | 50 | -1 | 34 | 52* | -1
CCOCC(=O)Nc1cc(C(=O)Nc2ccc(F)cc2)ccc1Cl | nt | nt | nt | 63* | nt
CO[C@@H]1CN(C)C(=O)c2ccc(NC(=O)c3nc4ccccc4s3)cc2OC[C@@H](C)N(Cc2cccnc2)C[C@H]1C | nt | nt | 46* | nt | nt
O=C(C[C@H]1C=C[C@@H](NC(=O)C2CCC2)[C@H](CO)O1)NCc1ccncc1 | nt | nt | -4 | nt | nt
C[C@@H]1CN([C@@H](C)CO)C(=O)Cc2cc(NC(=O)Nc3cccc4ccccc34)ccc2O[C@H]1CN(C)C(=O)Nc1ccc(F)cc1 | nt | nt | 0 | nt | nt
CN1/C(=C\C(=O)c2cccc([N+](=O)[O-])c2)Sc2ccccc21 | 19 | 21 | 75* | 14 | 3
Cc1cc(NC(=O)c2cc(-c3cccs3)on2)no1 | 12 | -1 | nt | -2 | -1
CCOc1ccccc1NC(=O)c1ccccc1NC(=O)c1ccco1 | 6 | -1 | -2 | 70* | -1
Cn1c(C(=O)Nc2ccc(Cl)cc2)cc2cc(Cl)ccc21 | 0 | -4 | 2 | 68* | -1
COc1ccc2cc(-c3cccnc3)ncc2c1 | 97* | ? | 33 | -10 | 5
Cc1ccc(S(=O)(=O)Nc2cccc3c2O[C@@H](CN(C)C(=O)Nc2ccccc2)[C@@H](C)CN([C@@H](C)CO)C3=O)cc1 | nt | nt | 3 | nt | nt
C[C@H](CO)N1C[C@H](C)[C@H](CN(C)Cc2ccc(Cl)c(Cl)c2)OCc2cn(nn2)CCCC1=O | nt | nt | 2 | nt | nt
Cc1ccc(N/C=C(/C#N)c2ccsc2)cc1 | 38 | nt | 68* | 46 | 1
CCCC(=O)Nc1ccc2c(c1)C(=O)N(C)[C@H]1CC[C@H](CC(=O)Nc3ccccc3F)O[C@@H]1CO2 | nt | nt | -3 | nt | nt
Cc1ccc(C(C)(C)NC(=O)C2CCC(=O)N(C3CCCCCC3)C2)cc1 (stereo not given) | 70 | -3 | 74* | 7 | 0
N#CC1=C(SCC(=O)NCc2ccccc2)NC(=O)CC1c1ccco1 (stereo not given) | -4 | nt | -5 | -1 | 0
O=C1CCCN1CCC(=O)N1CCCC(CO)(Cc2ccccc2)C1 (stereo not given) | 49 | 32* | 63* | 6 | 5
Cc1sc2ncnc(N/N=C/c3ccccc3O)c2c1C | -15 | nt | nt | 19 | -6
C[C@H](CO)N1C[C@H](C)[C@H](CN(C)C(=O)c2ccccc2)Oc2cc(C3=CCCCC3)ccc2S1(=O)=O | nt | nt | -5 | nt | nt
COc1ccc(O)c(/C=N/NC(=O)CCC(=O)Nc2cccc(C)c2)c1 | -7 | -1 | nt | 10 | 0
c1ccc2c(c1)nc(N1CCOCC1)c1c3ccccc3[nH]c21 | -5 | 2 | nt | 95* | 0
SMILES | MITF TRPM1 HTS | Wnt bcat act | esBAF inh | AHR act | FXN GAA850 act
COc1ccccc1N/C(N)=N/c1nc(C(F)(F)F)cc(=O)[nH]1 | -19 | -1 | 3 | 50* | 3
C[C@H](CO)N1C[C@H](C)[C@@H](CN(C)C(=O)CCCN(C)C)OCCCC[C@H](C)Oc2ccc(NC(=O)c3ccccc3)cc2C1=O | nt | nt | 1 | nt | nt
Cc1ccc(NC(=S)NNC(=S)NC2CCCCC2)cc1 | 4 | 3 | nt | 50* | 1
O=C(C[C@H]1C=C[C@H](NC(=O)CCN2CCCCC2)[C@@H](CO)O1)Nc1ccc(-c2ccccc2)cc1 | nt | nt | 1 | nt | nt
COc1ccccc1C(=O)Nc1cccc2nc(C)ccc12 | nt | 0 | -3 | 53* | 2
COc1cc(OC)c(C(=O)Nc2ccc3ccccc3c2)cc1OC | 72 | nt | 54* | 28 | 1
CC(=O)N1CC[C@@H]2[C@H]1c1cc(-c3ccccc3)ccc1N(C)[C@@H]2CO | nt | nt | 3 | nt | nt

High-throughput results: PubChem, several laboratories
